Rows were chosen to be rich in hits. Some 1.3% of all compounds tested hit in one or more screens of this group.
eLon inh – inhibitors of E. coli Lon protease, primary screen, biochemical, fluorescence polarization. inhibition, % at 7.94 µM. 360,000 tested, 0.42% active. P0A9M0. purified E. coli Lon protease; in the data active means inhibition above about 13%, passing the limit was not always enough;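 further: 0% = enzyme with probe and DMSO and 100% = no enzyme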
Target sequence (P0A9M0 whole entry, looked up): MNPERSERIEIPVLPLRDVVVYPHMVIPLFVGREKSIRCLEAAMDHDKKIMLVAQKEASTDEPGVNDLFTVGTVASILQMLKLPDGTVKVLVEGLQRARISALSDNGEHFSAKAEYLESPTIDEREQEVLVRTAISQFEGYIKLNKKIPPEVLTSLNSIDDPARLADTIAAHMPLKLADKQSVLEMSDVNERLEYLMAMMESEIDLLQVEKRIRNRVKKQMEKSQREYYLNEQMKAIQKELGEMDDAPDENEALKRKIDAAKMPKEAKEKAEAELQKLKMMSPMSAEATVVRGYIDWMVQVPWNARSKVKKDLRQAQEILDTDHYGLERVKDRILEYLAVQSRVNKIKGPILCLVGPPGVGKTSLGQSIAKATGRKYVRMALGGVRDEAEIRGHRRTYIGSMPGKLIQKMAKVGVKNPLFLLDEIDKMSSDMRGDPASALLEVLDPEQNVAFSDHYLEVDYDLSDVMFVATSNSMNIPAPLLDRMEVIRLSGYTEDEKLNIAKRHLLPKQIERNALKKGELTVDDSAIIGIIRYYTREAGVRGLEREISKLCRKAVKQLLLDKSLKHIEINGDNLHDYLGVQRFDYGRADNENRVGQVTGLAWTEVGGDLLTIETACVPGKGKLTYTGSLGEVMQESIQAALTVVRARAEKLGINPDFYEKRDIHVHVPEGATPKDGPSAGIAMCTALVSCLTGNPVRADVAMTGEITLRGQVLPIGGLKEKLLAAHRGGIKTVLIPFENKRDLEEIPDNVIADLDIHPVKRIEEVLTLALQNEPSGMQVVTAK
Keap1 Nrf2 FP – Keap1-Nrf2 protein-protein interaction inhibitors, primary screen, biochemical, fluorescence polarization, single point; Keap1 Kelch-Nrf2 peptide fluorescence polarization, 1536-well; inhibition, % at 9.4 µM; 340,000 tested, 0.15% active; AID 504523, 2011; in the data active means inhibition above about 12%;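 further: human Keap1 Kelch domain with fluorescein labeled Nrf2 9mer peptide probe; 0% = neutral control wells and 100% = peptide positive control; higher means more block of Keap1 binding to Nrf2 peptide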
Bcl-xL primary – inhibitors of human Bcl-xL, primary screen, biochemical, fluorescence polarization, HTS; inhibition, % at 10.9 µM; 320,000 tested, 0.7% active; GST-Bcl-xL / FITC-Bim BH3 peptide fluorescence polarization; Bcl-2-like protein 1 (Homo sapiens), Q07817;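 active means inhibition above the mean of all tested compounds plus 3 SD, cutoff set per campaign, cut at about 30% in these data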;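 further: 0% = DMSO wells and 100% = unlabeled Bim-BH3 peptide competitor; inhibitors lower millipolarization by displacing the labeled peptide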
MCL1 BIM primary – inhibitors of MCL1 binding to BIM-BH3, primary screen, biochemical, fluorescence polarization; Induced myeloid leukemia cell differentiation protein Mcl-1 (Homo sapiens), Q07820; GST-MCL1 / FITC-Bim-BH3 fluorescence polarization; inhibition, % at 10.9 µM; 320,000 tested, 0.68% active; AID 2057, 2009;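 active means inhibition above the mean inhibition of all tested compounds plus 3 SD, set per campaign, cut at about 40% in these data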;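 further: 0% = DMSO wells and 100% = unlabeled Bim-BH3 peptide control; higher means more loss of mP so more displacement of Bim peptide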
C-LANA FP – inhibitors of KSHV C-LANA binding to DNA, primary screen, biochemical, fluorescence polarization, FAM-LBS DNA, MBP-C-LANA, single point; Kaposi's sarcoma herpesvirus LANA C-terminal domain (residues 932-1162) DNA binding; inhibition, % at 9 µM; 340,000 tested, 0.078% active; AID 504423, 2011;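 active means highest replicate inhibition at or above 60% at 9 µM, even if other replicates fall short; inactive means all replicates below 60% inhibition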;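 further: 0% = neutral control wells and 100% = 4 µM acridine orange control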
GLD-1 TGE inh – GLD-1/TGE RNA complex disruptors, primary screen, biochemical, fluorescence polarization; Female germline-specific tumor suppressor gld-1 (Caenorhabditis elegans), Q17339; purified GLD-1 + fluorescein TGE RNA; inhibition, % at 5.96 µM; 320,000 tested, 0.44% active; AID 2280, 2010;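 active means percent inhibition above a per-plate cutoff, the plate mean of test compounds plus 3 SD, cut at about 30% in these data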;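 further: 0% = DMSO wells with GLD-1 and probe and 100% = wells lacking GLD-1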
Keap1 TSA – Keap1 Kelch domain binders by thermal stabilisation, dose response, biophysical, thermal shift, RT-PCR instrument, cherry-pick; max delta Tm, degrees C; shares compounds with Keap1 Nrf2 FP; 400 tested, 8% active; AID 651823, 2012; delta Tm; active compounds read high; in the data active means max delta Tm above about 0.48 degrees C
* marks the source's active call; other numbers are inactive results; / = no result shown.

SMILES	eLon inh	Keap1 Nrf2 FP	Bcl-xL primary	MCL1 BIM primary	C-LANA FP	GLD-1 TGE inh	Keap1 TSA
O=C(NCc1cccc(F)c1)c1cccc2c1C(=O)c1ccc(N3CCCC3)cc1S2(=O)=O	-111.5	14.6*	/	/	30.6	55.1*	-0.02
CCOC(=O)c1c(NC(=O)CN2CCN(S(=O)(=O)c3cc(Cl)ccc3Cl)CC2)sc(C(=O)N(C)C)c1C	3.3	27.3*	/	/	16.9	/	-0.11
COC(=O)c1cc(C(=O)OCC(=O)NC(=O)NCc2ccccc2)cc([N+](=O)[O-])c1	-12.2	0.4	1.6	-3.8	-0.2	-0.2	/
N#Cc1ccccc1OCC(=O)Nc1cc(S(=O)(=O)N2CCCCC2)ccc1N1CCOCC1	-2.9	-2.2	/	/	-0.8	/	/
CCOc1ccccc1C=C1SC(=S)NC1=O	34.5	36.6*	/	/	4.8	/	0.06
NC(=O)CN1C(=O)C(=O)N(Cc2ccc(Cl)cc2)C1=O	-6.0	-2.2	4.4	5.5	-1.4	3.2	/
CC12CC3CC(C)(C1)CC(C(=O)NNC(=O)c1ccncc1)(C3)C2	-4.7	-4.9	4.8	-0.3	-0.5	2.4	/
CCN(CC)c1ccc(C(=O)Nc2ccccc2)cc1[N+](=O)[O-]	-1.8	-0.8	2.1	6.6	-0.7	8.2	/
Cc1ccc(S(=O)(=O)Nc2c3ccccc3nc(=O)n2-c2ccccc2)cc1	4.1	1.1	1.0	5.7	-0.5	3.1	/
c1ccc(-n2ncc3c(NCC4CCCO4)ncnc32)cc1 (stereo unspecified)	-7.1	12.1*	3.1	3.8	6.3	7.4	-0.19
COc1ccccc1NC(=O)C(C)OC(=O)C1COc2ccccc2O1 (stereo unspecified)	1.6	21.9*	3.9	4.3	9.7	4.0	-0.1
COc1cc(NS(=O)(=O)c2ccc(NC(=S)NC(=O)/C=C/c3ccco3)cc2)ncn1	-15.4	16.5*	/	/	34.3	/	0.83*
CCOC(=O)C(NCc1ccc(F)cc1)(NC(=O)c1ccccc1)C(F)(F)F (stereo unspecified)	-6.4	1.3	8.6	10.4	-0.8	8.9	/
CCCCCCOC(=O)C(C#N)c1nc2ccccc2nc1N1CCOCC1 (stereo unspecified)	-11.8	19.5*	0.6	4.8	17.0	-4.2	-0.12
CN(C)c1ccc2cc(S(=O)(=O)O)cc(O)c2c1	3.3	12.0*	/	/	54.0	/	1.32
CCOc1cc(/C=C/C(=O)OCC(=O)NC2CCS(=O)(=O)C2)ccc1OCc1ccccc1 (stereo unspecified)	-0.3	3.9	-2.8	-5.1	0.1	4.7	/
O=C(O)c1ccc(CN2C(=O)c3ccc(Oc4ccc([N+](=O)[O-])cc4)cc3C2=O)cc1	-4.2	4.5	-0.5	7.5	-2.3	2.5	/
CNc1nnc(SCC(=O)c2cc(C)n(C3CC3)c2C)s1	-0.7	46.2*	1.7	8.2	26.2	-3.5	-0.08
Nc1cccc2cc(S(=O)(=O)O)ccc12	-8.1	14.5*	/	/	73.4*	/	0.24
COc1cc(OC)c(C2C(C(=O)O)c3ccccc3C(=O)N2C)cc1OC (stereo unspecified)	-6.7	-2.3	7.2	7.9	1.2	0.2	/
Cc1cc(C)c(C)c(S(=O)(=O)Nc2cccc(S(=O)(=O)Nc3ccccc3C(=O)O)c2)c1C	0.4	13.9*	/	/	0.4	4.8	0.58*
Cc1ccc(-c2nc3sc(C#N)c(N)n3c(=O)c2C#N)cc1	-3.8	14.3*	17.1	-6.9	3.7	-17.2	-0.05
Clc1ccc(CN2CC[C@H]3C=CCc4cccc(c43)C2)cc1	-3.3	-3.4	3.8	0.4	2.2	0.8	/
CCc1cc(C(=O)c2ccc(OC)cc2)c(N)s1	-9.4	25.9*	0.3	5.1	10.4	3.6	-0.18
CCN(CC)S(=O)(=O)c1ccc(C(=O)OCCN2C(=O)c3cccc4c(N5CCOCC5)ccc(c34)C2=O)cc1	2.3	27.1*	23.4	13.6	30.7	13.2	0.07

High-throughput results: PubChem, several laboratories
